Bioassay records (PubChem BioAssay)
Coupling enz: qHTS Assay for Inhibitors of Fructose-1,6-bisphosphate Aldolase from Giardia Lamblia: Coupling assay counterscreen. activity change, negative = inhibition, % at 58.2 µM, hits read low. AID 2472, 2010. coupling enzyme system counterscreen, AmpLite Red fluorescence. actives 0.67% (n = 290,000); in the data active = activity change below about -30%
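Coupling enzymes only (glyceraldehyde-3-phosphate) + compound, at 57.5 uM final, 10 min RT; add substrate/coupling/AmpLite Red mix, 20 min RT; fluorescence ex 525/em 598 nm. Actives flag coupling-system interference.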
GALK inh: qHTS Assay for Inhibitors of Human Galactokinase (GALK). P51570. Purified GALK, Kinase-Glo residual ATP luminescence. Potency, µM (series often up to 57.5 µM), for inactives: top-dose activity change, negative = inhibition, actives largely listed as inhibitors. actives 0.007% (n = 270,000). AID 1868, 2009; note: potency is the fitted concentration of half-maximal effect
Target sequence (P51570 whole entry, looked up): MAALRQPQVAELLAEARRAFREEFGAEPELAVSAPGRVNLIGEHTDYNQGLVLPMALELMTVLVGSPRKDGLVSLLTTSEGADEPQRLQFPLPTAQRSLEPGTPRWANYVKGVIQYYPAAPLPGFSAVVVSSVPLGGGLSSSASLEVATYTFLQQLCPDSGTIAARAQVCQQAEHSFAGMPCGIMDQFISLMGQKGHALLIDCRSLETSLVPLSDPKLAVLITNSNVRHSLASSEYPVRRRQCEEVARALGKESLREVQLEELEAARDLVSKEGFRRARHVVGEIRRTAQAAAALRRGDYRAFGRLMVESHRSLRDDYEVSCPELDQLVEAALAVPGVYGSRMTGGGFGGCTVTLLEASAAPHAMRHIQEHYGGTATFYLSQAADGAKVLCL
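ATP-depletion format; final 35 uM ATP, 100 uM D-galactose, 5 nM enzyme; pH 8.0 HEPES/Mg2+ buffer; 60 min RT; luminescence read 10 min after detection reagent.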
Giardia killer: Small Molecules that selectively kill Giardia lamblia: qHTS; Giardia lamblia trophozoite viability; activity change, % at 7.66 µM, hits read low; actives 0.15% (n = 340,000); in the data active = activity change below about -80%; inconclusive = between about -30% and that limit;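 note: parasites exposed to compound for two days anaerobically before the ATP read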
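ATP-content bioluminescence gauges trophozoite survival. Cells (100/well) receive compound and incubate anaerobically for 48 hrs at 37 deg C; detection reagent follows for 15-30 min at room temperature.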
TrxR1 substrate: qHTS Assay for Substrates of Mammalian Selenoprotein Thioredoxin Reductase 1 (TrxR1): qHTS; Thioredoxin reductase 1, cytoplasmic (Rattus norvegicus), O89049; purified TrxR1 substrate turnover, NADPH consumption readout; Potency, µM (series often up to 114 µM), for the others: at the highest dose activity change, negative = substrate turnover; actives 0.01% (n = 390,000); AID 588456, 2011; note: potency is the fitted concentration of half-maximal effect; nearly all actives have a fitted effect of over 50% in size
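Rat TrxR1, dispensed at 90 nM, was prereduced with 400 uM NADPH (final) for 5 min at ~22 deg C, then incubated with compound 15 min before 400 uM selenite. A first-read NADPH fluorescence drop versus no-compound background flagged substrates.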
rTrxR1 inhibitor: qHTS Assay for Inhibitors of Mammalian Selenoprotein Thioredoxin Reductase 1 (TrxR1): qHTS; Thioredoxin reductase 1, cytoplasmic (Rattus norvegicus), O89049; recombinant rTrxR1, NADPH fluorescence consumption, selenite substrate; Potency, µM (titrated, usually from 114 µM), for the others: at the highest dose activity change, negative = inhibition, usual class: inhibitors; actives 1% (n = 390,000); note: potency is the fitted concentration of half-maximal effect; nearly all actives have a fitted effect of over 65% in size
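Rat TrxR1 (90 nM in the dispensed reagent) was pre-reduced with 400 uM NADPH for 5 min at room temperature, then incubated with compound for 15 min. After 400 uM selenite was added, NADPH fluorescence (Ex 340/Em 450 nm) was followed for 8 min.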
PI4K2A inh: qHTS for small molecular inhibitors of PI4K2A | Phosphatidylinositol 4-kinase type 2-alpha (Homo sapiens), Q9BTU6 | purified PI4K2A, ADP-Glo luminescence, 1 h; stronger effect = lower value | activity change, negative = inhibition, % at 76.9 µM | actives 0.13% (n = 420,000); in the data active = activity change below about -50%; inconclusive = mostly about -30% to -49%;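 note: -100% = wells without enzyme as full effect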
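PI4K2A activity was measured by ADP-Glo luminescence: enzyme (4 ug/mL stock) and phosphatidylinositol (1.2 mM stock) in Tris pH 7.5/MgCl2/EGTA/Triton X-100 buffer were reacted with ATP (300 microM stock) for one hour at ambient temperature.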
Starred values were filed as active, the others as inactive; ? = inconclusive; nt = not tested or not shown; [ ] = remark or other dose. Compounds with a hit are over-represented: about 1.5% of the library has one in this group of screens. Unless noted, calls come from the whole dose curve; as a rule, active = well fitted curve in the direction sought with a large enough effect; inconclusive = small, poorly fitted or top-dose-only effect, or another doubt; inactive = no such curve, though single readings can be large; an effect the other way counts as inactive or inconclusive. Unless noted, % is set by controls: 0 for no effect and ±100 for the full control effect.

SMILES	Coupling enz	GALK inh	Giardia killer	TrxR1 substrate	rTrxR1 inhibitor	PI4K2A inh
CCCCn1c(NS(=O)(=O)c2ccccc2)c(S(=O)(=O)c2ccc(C)cc2)c2nc3ccccc3nc21	-32*	-14%	-16	448%	62%	-6
CCOc1ccc(NC(=O)CSc2nnc(-c3n[nH]c4c3CCC4)n2N)cc1	nt	nt	nt	nt	nt	-1
COc1ccc(CCNC(=O)Cc2c(C)c3cc4c(C(C)(C)C)coc4c(C)c3oc2=O)cc1OC	nt	nt	nt	-3%	-6%	2
Cc1ccc2c(c1C)-c1c(ccc(C)c1C)C(=O)C2=O	nt	nt	-8	45µM*	?	-3
Cc1ccc(S(=O)(=O)/N=C2/C=C(C3C(=O)CC(C)(C)CC3=O)C(=O)c3ccccc32)cc1	-48*	0%	12	-7%	18µM*	-23
CN1CCN(C(c2ccc(Cl)cc2)c2cc(Cl)c3cccnc3c2O)CC1 (centres undefined)	-6	1%	11	2%	6.3µM*	13
CC(C)CS(=O)(=O)c1oc(-c2ccc(F)cc2)nc1S(=O)(=O)c1ccccc1	nt	nt	nt	4%	0.32µM*	57
Cc1ccc(-n2c(C)nn(Cc3ccc([N+](=O)[O-])cc3)c2=O)cc1	1	-1%	2	4%[57.1 µM]	32%[57.1 µM]	-4
O=C(/C=C\c1ccc(-c2ccccc2)o1)c1ccccc1	-12	0%	-22	-7%	10µM*	0
CCOc1cnn(-c2cc(Oc3ccc(C)cc3)ncn2)c(=O)c1Cl	4	2%	-10	7%	15%	1
COc1cc2c(NC3CCN(C(C)C)CC3)nc(N3CCCN(C)CC3)nc2cc1OCCOCCN1CCCC1	nt	nt	nt	110%	-19%	nt
Cc1cn(S(=O)(=O)c2ccc(F)c(Cl)c2)cn1	nt	nt	nt	1%	5%	-1
CN(C)c1ccc(/C=C2\C=Nc3ccccc32)cc1	nt	nt	nt	-5%	6%	nt
Cc1ccccc1-n1c2nc(=O)n(C)c(=O)c-2cc2ccccc21	-1	-1%	2	76%[57.1 µM]	5%[57.1 µM]	1
COC(=O)C(=Cc1ccccc1[N+](=O)[O-])C(=O)OC	0	4%	12	3%	56µM*	10
Cc1cc(C)nc(NC(=O)c2ccc([N+](=O)[O-])o2)n1	-7	1%	?	-10%	-24%	4
CCCCC(=O)/C=C/n1c(=S)oc2ccccc21	0	1%	-16	-5%	2.2µM*	0
Cn1nc(-c2ccc(F)cc2)nc2c(=O)n(C)c(=O)nc1-2	nt	nt	-89*	22µM*	28µM*	nt
CN(C)S(=O)(=O)c1cccc(NC(=O)COC(=O)/C=C/c2ccco2)c1	1	2%	-6	-2%	25µM*	-5
CCCCNC(=O)C(CC)n1c(SCc2cccc(F)c2)nc2ccncc21 (centres undefined)	nt	nt	-28	2%	11%	nt
O=[N+]([O-])c1nn(-c2ccc3c(c2)OCCO3)n(O)c1=NCc1ccc(F)cc1	2	0%	?	-12%	-11%	-4
O=C(C[N+]12CN3CN(CN(C3)C1)C2)c1ccc(O)c(O)c1	nt	nt	nt	-5%	-31%	nt
Cc1c(F)cccc1Cn1cnc2c(cnn2C(C)(C)C)c1=O	nt	nt	nt	-8%	3%	nt
NC(=O)COC(=O)c1cc(-c2ccco2)nc2ccccc12	3	0%	7	60%	79µM*	-6
COc1ccc(C(=O)c2c(C(F)(F)F)oc3c2C(=O)c2ccccc2C3=O)cc1OC	-55*	1%	15	-3%[57.1 µM]	10%[57.1 µM]	-6
SMILES	Coupling enz	GALK inh	Giardia killer	TrxR1 substrate	rTrxR1 inhibitor	PI4K2A inh
CCOC(=O)c1ccc(N2C(=O)c3n[nH]c(-c4ccco4)c3C2c2ccccc2OC)cc1 (centres undefined)	nt	nt	nt	-10%	6%	-11
Cc1ccccc1C1CC(=O)Oc2ccc(O)cc21 (centres undefined)	-2	nt	nt	nt	nt	nt
Cc1ccc2c(c1)C(O)(c1c(C)[nH]c3ccccc13)C(=O)N2 (centres undefined)	-35*	0%	5	-1%	-5%	4
CC(=O)Oc1ccc(N2C(=O)C3C4C=CC(O4)C3C2=O)cc1 (centres undefined)	4	5%	3	13%	5.6µM*	0
O=C(O)/C=C/C(=O)c1c(-c2ccccc2)[nH]c2ccccc12	2	-2%	-16	-7%	45µM*	?
O=S(=O)(Oc1ccccc1/C=N/n1cnnc1)c1ccccc1	-49*	6%	1	-2%	2%[57.1 µM]	-5
CC(C)(C)c1ccc(C(=O)Nc2nnc(SCC(=O)NCC3CCCO3)s2)cc1 (centres undefined)	nt	8%	-93*	-8%	7%	2
Cc1ccc(CS(=O)(=O)c2ncc(Cl)c(C(=O)Nc3nc4ccc(F)cc4s3)n2)cc1	nt	nt	nt	-3%	?	-2
Cc1nnc(SCC2=C(C(=O)O)N3C(=O)C(NC(=O)Cn4ncc(Cl)c4C)C3SC2)s1 (centres undefined)	-4	0%	-8	0%	22µM*	-15
O=c1[nH]/c(=C/c2ccc3c(c2)OCO3)c(=O)[nH]/c1=C/c1ccc2c(c1)OCO2	nt	nt	nt	4%	20%	nt
O=C(COc1ccccc1[N+](=O)[O-])N1CCC(c2nc3ccccc3o2)CC1	nt	nt	nt	2%	24%	-1
COc1ccccc1N(O)C1CC(=O)N(c2ccc(Br)cc2)C1=O (centres undefined)	-4	-1%	7	-9%	45µM*	-2
O=C(NCCc1ccccc1)C(c1cccs1)N(C(=O)c1csnn1)C1CC1 (centres undefined)	6	3%	18	12%	24%	-5
C=CCOC(=O)C(CO)NC(=O)CCCC(=O)O (centres undefined)	nt	nt	nt	nt	nt	-3
CCOC(=O)c1c(C)oc2c1c(C(c1ccncc1)N1CCOCC1)c(O)c1ccccc12 (centres undefined)	-48*	-5%	0	2%	?	8
Cc1ccc(O)c(NC2=C(Cl)C(=O)N(Cc3ccccc3)C2=O)c1	-3	-4%	20	-4%	10µM*	-5
CN(C)c1ccc(/C=C/c2cc3ccccc3cn2)cc1	nt	nt	nt	-8%	-15%	nt
C(=C\c1ccnc2ccccc12)/c1ccccc1	nt	nt	nt	5%[0.0914 µM]	-5%	nt
